Bioassay records as filed in PubChem BioAssay.
Sampled rows, rich in hits. Any-hit rate of the full collection: about 1.6%.
KCNQ2 pot: potentiators of rat KCNQ2 potassium channel; B-score at 10 µM; CHO-K1 KCNQ2, FluxOR thallium flux fluorescence; stronger effect = higher value; 310,000 tested, 0.54% active; O88943; AID 2239;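 active = fluorescence ratio B-score at least 3 SD of library B-scores, with initial fluorescence B-score within 3 of them, cut at about 5.3 in these data; same plate scores as AID 2156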;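 note: B-score of peak minus minimum over baseline fluorescence ratio after K+ and Tl+ stimulus; positive B-score means potentiation of KCNQ2 with more thallium influx and brighter signal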
KCNQ2 block: KCNQ2 (rat) channel inhibition; O88943; CHO-K1 KCNQ2, FluxOR thallium flux, 20 min; stronger effect = lower value; B-score at 10 µM; AID 2156; 310,000 tested, 1.1% active;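 active = fluorescence ratio B-score at most minus 3 library SDs, with starting brightness B-score within 2 library SDs, cut at about -5.5 in these data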
Hits are given with their value; - = inactive; . = no result given.

SMILES	KCNQ2 pot	KCNQ2 block
C(=C\c1ccccc1)/CSc1nnc(-c2ccccc2)n1Cc1ccco1	-	-5.9
COc1ccc(-c2nc3cccc(C)n3c2NCc2ccco2)cc1OC	-	-6
COc1cc(C(=O)N(C)CCOc2ccccc2)ccc1OCC(=O)Nc1cccc(C(F)(F)F)c1	-	-6.7
CSc1ccc(OC2CCN(Cc3ccccc3)CC2)cc1	.	-
CC(C)(C)N1[C@@H](CC(=O)O)c2cc(C(F)(F)F)ccc2S1(=O)=O	-	-
COc1ccccc1NC(=O)CN(Cc1ccco1)C(=O)c1cc2ccccc2o1	-	-7.64
O=C(COC(=O)c1ccccc1)Nc1cc(Cl)ccc1Oc1ccccc1	.	-
COc1ccc(C2(c3ccc(O)cc3O)CC(c3ccccc3Cl)NC(=S)N2)cc1 (centres undefined)	6.1	-
c1ccc(CC2CCN(C3=Nc4cccc5cccc3c45)CC2)cc1	-	-5.96
COc1cccc(-c2c(C(=O)N/N=C/c3sccc3C)nnn2-c2nonc2N)c1	-	-
C#CCN(Cc1ccco1)C(=O)c1ccc(OC2CCN(Cc3ccccn3)CC2)cc1	.	-
CCCCC(=O)Nc1ccccc1N1CCOCC1	-	-
O=C(Nc1cc(C(F)(F)F)ccc1N1CCCC1)C1=COCCO1	.	-
COc1ccc(NC(=O)c2cn(-c3ccccc3)nc2-c2cc3ccccc3o2)cc1	-	-6
O=[N+]([O-])c1cccc(OCCCN2CCC(Cc3ccccc3)CC2)c1	-	-5.7
Cc1ccc(O)c(C(=O)c2cc(C#N)c3nc4ccccc4n3c2)c1	.	-
COC(=O)Cc1ccc(N(Cc2ccccc2F)S(=O)(=O)c2ccc(Cl)cc2)cc1	-	-8.2
O=C(N/C=C\c1ccccc1)NCc1ccc(Cl)cc1Cl	.	-
O=C(CSCc1ccc(Cl)cc1)NN=C1CCCC1	6.8	-
Cc1ccc(NC(=O)N(Cc2ccco2)Cc2cc3cc(C)cc(C)c3nc2Cl)cc1	-	-6.78
Cc1ccccc1CS(=O)(=O)c1nnc([C@H](CC(C)C)NC(=O)OC(C)(C)C)o1	-	-5.6
CCOc1ccc(NC(=O)CN2C(=O)NC(C)(c3ccc(OC(F)F)cc3)C2=O)cc1 (centres undefined)	.	-
O=C(Nc1oc2ccccc2c(=O)c1-c1ccc(Br)cc1)c1ccco1	.	-
CC(C)Cc1ccc(C(=O)Nc2ccc(Cc3ccncc3)cc2)o1	-	-
CC(C)CN1C(=O)C(=O)N(CC(=O)c2ccc[nH]2)C1=O	-	-
SMILES	KCNQ2 pot	KCNQ2 block
CCOc1ccc(NC(=O)CSc2nccn(-c3ccc4c(c3)OCCO4)c2=O)cc1	.	-
CSc1ncccc1C(=O)OCC(=O)c1cccs1	.	-
O=C(NCC(c1ccco1)N1CCCC1)c1ccc(S(=O)(=O)Nc2ccccc2F)cc1 (centres undefined)	-	-
CCc1ccc(NC(=O)Cc2ccc(NC3=NC4CS(=O)(=O)CC4S3)cc2)cc1 (centres undefined)	.	-
CCCS(=O)(=O)N1CCN(c2cc3c(cc2[N+](=O)[O-])n(C)c(=O)n3C)CC1	-	-
CCN(c1ccc(OC)cc1)S(=O)(=O)N1CCCC(C(=O)NCc2cccc(C)c2)C1 (centres undefined)	-	-6.37
O=C1NCCCN1Cc1ccc(Cl)cc1	.	-
Cc1ccc(S(=O)(=O)N(C)CC(O)Cn2c3ccccc3c3ccccc32)cc1 (centres undefined)	.	-
CC(C)CCNC(=O)c1ccc(CSCc2cccc(F)c2)o1	.	-
N#CC(C(=O)NCCc1ccccc1)c1nc2ccccc2nc1N1CCCCC1 (centres undefined)	.	-
CC(CNC(=O)CCS(=O)(=O)c1ccc2c(c1)NC(=O)CO2)c1ccccc1 (centres undefined)	.	-
CCC(C)(C)NC(=O)C(c1ccc(OC)cc1)N(C(=O)CCC(=O)Nc1cc(C)on1)C(C)(C)C (centres undefined)	.	-
COc1ccccc1CNC(=O)COC(=O)c1cccc(S(=O)(=O)N2CCCCC2)c1	.	-
O=C1C(Cl)=C(NCCN2CCCCC2)C(=O)c2ccccc21	-	-5.79
O=C(Nc1ccc2c(c1)CCC2)c1cccc(F)c1	7.3	-
Cc1ccc(CCC(=O)Nc2ccc([N+](=O)[O-])cc2)o1	-	-
O=C(CCC1CCCCC1)NCCS(=O)(=O)N1CCN(c2ccccc2)CC1	-	-
COc1cc(/C=N/O)ccc1Oc1cnccn1	-	-
COc1ccc(/C(O)=C2\C(=O)C(=O)N(c3cc(C)on3)C2c2cccc(OC)c2OC)cc1C (centres undefined)	-	-
O=C(NC1=NCCS1)c1ccc([N+](=O)[O-])cc1Cl	-	-
Cc1[nH]c2ccccc2c1SCC(=O)NNC(=O)Nc1ccc(OC(F)(F)F)cc1	.	-
Clc1ccc2nc(N3CCNCC3)nc(-c3ccccc3)c2c1	-	-5.9
CCC(C)c1ccc(NC(=O)N2CCOCC2)cc1 (centres undefined)	.	-
CC1CC(C)CN(CC(O)COCc2ccccc2)C1 (centres undefined)	.	-
CC(=O)Nc1ccc(C(=O)OCC(=O)N(Cc2ccccc2)C(C)(C)C)cc1	.	-
SMILES	KCNQ2 pot	KCNQ2 block
Cc1ccc(-c2cc(C(=O)N3CCOCC3)c3ccccc3n2)cc1	.	-
Cc1ccc(C(=O)NCC(c2ccco2)N2CCc3ccccc32)cc1C (centres undefined)	-	-6.2
Cc1ccc2cc(CN(Cc3cccs3)C(=O)c3ccco3)c3nnnn3c2c1C	-	-6
COc1ccccc1C(=O)NCCC(=O)N(C)CC(=O)Nc1ccc(Cl)cc1	-	-
CCOC(=O)c1c(C)[nH]c(C)c1S(=O)(=O)N(C)CC(=O)NCc1ccc(C)cc1	.	-
Brc1ccc(NCc2cccc3ccccc23)nc1	-	-6
O=S(=O)(NN1CCOCC1)c1ccc(Cl)s1	-	-
NC(=O)CCC(NC(=S)Nc1ccccc1)C(=O)O (centres undefined)	-	-
COc1ccc(C(=O)NCCC2=CCCCC2)cc1	.	-
COc1ccccc1NC(=O)N(Cc1ccccc1)c1ccccn1	.	-
CC(Oc1ccc(Cl)cc1)c1ccc(C#N)c(=O)[nH]1 (centres undefined)	-	-
CCn1c(SCc2cccc(C)c2)nnc1-c1ccc(C)cc1	-	-6
CC1(C)CC(=O)C(N=Nc2cc(S(=O)(=O)N3CCOCC3)ccc2Cl)=C(O)C1	-	-
Cc1ccc(C(=O)Nc2cccc(N3C(=O)C4CCC(C)CC4C3=O)c2)cc1 (centres undefined)	-	-
C=C[C@@]1(C)CC(=O)[C@]2(O)[C@@]3(C)[C@@H](O)CCC(C)(C)[C@@H]3[C@H](OC(C)=O)[C@H](O)[C@@]2(C)O1	-	-
O=C(Cn1cc(Cl)c([N+](=O)[O-])n1)NCCC1=CCCCC1	-	-
CCOc1ccccc1/C=N/n1nnnc1N	-	-
